Most compounds without a hit are left out; they make up all but 2.4% or so of the library.
D2 antag: HTS Assay for Allosteric Antagonists of the Human D2 Dopamine Receptor: Primary Screen for Antagonists | HEK293 TREx D2 cells, calcium flux, dopamine EC80 | 340,000 tested, 2% active | inhibition, % at 10 µM | AID 485344, 2010; in the data active = inhibition above about 30%; inactive = below that, where a call was filed
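Calcium mobilization kinetics were recorded at 1 s intervals in tetracycline-induced HEK293 T-REx D2 cells, first for 180 s after compound addition and then 180 s after EC80 dopamine.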
D2 PAM-1: HTS Assay for Positive Allosteric Modulators of the Human D2 Dopamine Receptor: Primary Screen for Potentiators. D(2) dopamine receptor (Homo sapiens), P14416. HEK293 T-REx D2, calcium flux, EC20 dopamine potentiation. potentiation, % at 10 µM. 340,000 tested, 0.34% active. AID 485347, 2010;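 active = potentiation over 3 SD above the plate norm, cut at about 30% in these data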
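Primary screen. Calcium kinetics in induced HEK293 T-REx D2 cells: compound pre-addition 180 s, EC20 dopamine, 180 s more.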
D2 PAM-2: Beta-Arrestin HTS for Positive Allosteric Modulators of the Human D2 Dopamine Receptor: Potentiators; D(2) dopamine receptor (Homo sapiens), P14416; DiscoveRx D2 beta-arrestin cells, luminescence, 90 min; 100% = 57 uM dopamine signal; potentiation, % (no concentration beside the values); 360,000 tested, 0.23% active; AID 624464, 2012; in the data active = potentiation above about 50%; inconclusive = mostly about 30% to 49%
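PathHunter beta-arrestin assay in DiscoveRx D2 cells. Compounds were added with an EC20 of dopamine (50 nM final) for 90 min at 37 deg C. Luminescence was read 1 h after detection reagent, with 57 uM dopamine as the EC100 control.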
D2 ag-1: HTS Assay for Allosteric Agonists of the Human D2 Dopamine Receptor: Primary Screen for Agonists. activation, % at 2 µM. HEK293 T-REx D2 cells, calcium flux agonist mode. 340,000 tested, 0.53% active;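 active = activation over 3 SD above normal in the single-dose calcium agonist read, cut at about 30% in these data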
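Agonism scored from kinetic calcium signal (1 read/sec, 180 s) following compound pin transfer, after a 10 s baseline. Cells: HEK293 Trex line expressing inducible D2 receptor coupled to calcium, dye-loaded after overnight culture at 30 C.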
D2 ag-2: Beta-Arrestin HTS for Positive Allosteric Modulators of the Human D2 Dopamine Receptor: Agonists | AID 624465, 2012 | 360,000 tested, 0.084% active | D(2) dopamine receptor (Homo sapiens), P14416 | DiscoveRx PathHunter D2 beta-arrestin, luminescence, 90 min; 100% = 57 uM dopamine signal | activation, % (test concentration not listed); in the data active = activation above about 40%; inconclusive = between about 15% and that limit
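Agonist mode: compounds alone added to overnight-plated D2 PathHunter cells for 90 min at 37 C, with 57 uM final dopamine (EC100) defining full response. Beta-arrestin recruitment detected by chemiluminescent reagent, read after 1 h at ambient temperature.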
D3 arrestin ag: qHTS of D3 Dopamine Receptor Agonist: D3 Dopamine Receptor B-arrestin Agonist Confirmatory Assay | shares compounds with D2 ag-1 | DiscoveRx D3 beta-arrestin cells, luminescence, 90 min | Potency, µM (top dose mostly 76.9 µM), usual class: activators | 2,300 tested, 4% active; also: nearly all actives have a fitted effect of over 70% in size
Target sequence (P35462 whole entry, looked up): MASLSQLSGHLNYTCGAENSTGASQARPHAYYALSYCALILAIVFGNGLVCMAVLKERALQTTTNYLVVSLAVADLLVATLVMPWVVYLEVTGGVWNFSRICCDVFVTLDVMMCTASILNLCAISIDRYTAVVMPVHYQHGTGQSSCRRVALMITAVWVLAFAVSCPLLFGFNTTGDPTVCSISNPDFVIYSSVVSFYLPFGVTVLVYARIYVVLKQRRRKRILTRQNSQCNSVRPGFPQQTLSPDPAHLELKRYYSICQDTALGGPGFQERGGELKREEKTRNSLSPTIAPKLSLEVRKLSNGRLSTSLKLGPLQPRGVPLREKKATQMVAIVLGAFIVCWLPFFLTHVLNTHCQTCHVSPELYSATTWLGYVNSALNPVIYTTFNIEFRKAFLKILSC
D2 ag-3: qHTS of D3 Dopamine Receptor Agonist: D2 Dopamine Receptor B-arrestin Agonist Counterscreen. shares compounds with D2 ag-1. AID 720507, 2013. Potency, µM (top dose mostly 76.9 µM), actives largely listed as activators. 2,300 tested, 5.9% active. DiscoveRx PathHunter D2 beta-arrestin, luminescence, 90 min; response scale: percent relative to full dopamine signal; also: nearly all actives have a fitted effect of over 70% in size
Numbers stand for hits; i = inactive; ? = inconclusive; nt = no result shown. Unless noted, calls follow the shape of the dose curve; as a rule, active = well fitted activation curve with a large enough effect; inconclusive = small, poorly fitted or top-dose-only effect; inactive = flat fitted curve, though single readings scatter.

SMILES	D2 antag	D2 PAM-1	D2 PAM-2	D2 ag-1	D2 ag-2	D3 arrestin ag	D2 ag-3
COCCNc1nc(-c2ccccc2)nc2ccccc12	i	i	i	i	i	nt	nt
CCc1ccc(NC(=O)C(CC)Sc2nc3ccsc3c(=O)n2CCC(=O)O)cc1 (stereo not drawn)	i	i	i	i	i	nt	nt
COc1ccc(CN2CCN(c3ncccn3)CC2)c(OC)c1	69	i	i	56	45	?	?
Cc1ccc([N+](=O)[O-])c(OCCN2CCNCC2)c1	71	i	i	68	i	?	i
O=C(O)C1CC=CCC1C(=O)Nc1ccc(N2CCN(Cc3ccccc3)CC2)cc1 (stereo not drawn)	i	i	i	64	i	i	i
CC(=O)c1ccccc1C(=O)N1CCC(CCC(=O)NCc2ccc(F)cc2)CC1	nt	nt	i	nt	i	nt	nt
Cc1cccc(NC(=O)CSc2nnc3[nH]c(=O)cc(-c4ccccc4)n23)c1C	nt	i	nt	i	nt	nt	nt
O=C1C[C@@H]2c3c(cccc3CN1Cc1ccc(F)cc1)C[C@@H](O)[C@H]2O	i	i	i	i	i	i	i
CC(=O)c1ccc(NC(=O)Cn2nc(C(F)(F)F)c3c2CCCC3)cc1	nt	i	nt	nt	nt	nt	nt
CC(C)C(=O)Nc1sc2c(c1C(N)=O)CCN(Cc1ccccc1)C2	i	i	i	i	i	nt	nt
O=C(N/N=C/C=C/c1cccc([N+](=O)[O-])c1)c1ccncc1	i	i	i	i	i	nt	nt
CCOc1ccc(C(=O)NCCc2sc(-c3ccc(F)cc3)nc2C)cc1	nt	i	nt	i	nt	nt	nt
Nc1c(Cl)cc(-c2[nH]c3cc(C(=O)NCCO)ccc3c(=O)c2O)cc1Cl	i	i	i	i	i	i	i
OCCN(CCO)Cc1csc2ccccc12	i	i	i	35.0	i	i	i
Cc1onc(-c2ccccc2)c1C(=O)NNC(=S)NC(=O)c1ccc(Br)cc1	36	i	i	46	i	i	i
NC(=O)c1c(NC(=O)c2c(F)cccc2F)sc2c1CCN(Cc1ccccc1)C2	i	i	i	i	i	nt	nt
COCCNc1nc2c(c(=O)n(C)c(=O)n2C)n1Cc1cccc(C)c1	i	i	i	i	i	nt	nt
COc1cc(Cl)c(C)cc1NC(=O)c1cnc(N2CCCCC2)c2ccccc12	nt	i	nt	i	nt	nt	nt
OC(c1cc(-c2ccc(C(F)(F)F)cc2)nc(C(F)(F)F)c1)C1CCCCN1 (stereo not drawn)	i	i	i	i	?	?	?
Cc1cc(OCC(=O)Nc2ccncc2)ccc1Cl	i	i	i	i	i	nt	nt
Cc1ccc(-c2n[nH]c3c2C(c2ccc(C(C)(C)C)cc2)NC3=O)cc1 (stereo not drawn)	nt	i	nt	i	nt	nt	nt
CCCNC(=O)C(Cc1ccc(I)cc1)NC(=O)c1ccc(C#N)cc1 (stereo not drawn)	i	i	i	i	i	i	i
O=C(CCN1CCN(c2ccccc2)CC1)Nc1cccc(Br)c1	75	i	i	60	i	i	i
COc1cc(CN2CCN(CCCc3ccccc3)CC2CCO)cc(OC)c1 (stereo not drawn)	65	i	i	63	i	i	i
COc1ccc(/C(N)=N/OC(=O)c2ccc(C)c([N+](=O)[O-])c2)cc1OC	i	i	i	i	i	nt	nt
SMILES	D2 antag	D2 PAM-1	D2 PAM-2	D2 ag-1	D2 ag-2	D3 arrestin ag	D2 ag-3
CCCc1nc2ccc(NC(C)=O)cc2c(=O)n1Cc1ccccc1Cl	i	i	i	i	i	i	i
CCN1C(=O)c2ccccc2S(=O)c2ccc(C(=O)NCc3ccccc3OC)cc21 (stereo not drawn)	nt	i	nt	i	nt	nt	nt
CCOc1ccc(NC(C)=O)cc1N	i	i	i	i	i	i	i
COc1cc(NCCCC(C)N)c2ncccc2c1 (stereo not drawn)	i	i	i	i	i	nt	nt
COCCCNC(=S)NC1CC2CCC(C1)N2Cc1ccccc1 (stereo not drawn)	i	i	i	i	i	nt	nt
Cc1ccc(NC(=O)NCCN2CCN(c3ccccc3)CC2)cc1Cl	65	i	i	66	i	i	?
CC(=O)NC(C)CCc1ccccc1 (stereo not drawn)	i	i	i	i	i	nt	nt
CC1CN(C(=O)c2ccccc2OCc2ccc(Cl)cc2Cl)CC(C)O1 (stereo not drawn)	i	i	i	i	i	i	i
C=CC[C@H]1Cc2c(cccc2[N+](=O)[O-])[C@H](CC=C)N1	59	nt	i	36	?	?	?
CCOC(=O)c1sc(NC(=O)c2nc(SCC)ncc2Cl)c(C(=O)OCC)c1C	nt	i	nt	nt	nt	nt	nt
Cc1ccc(NC(=S)N2CCN(c3ccccn3)CC2)c(C)c1	30.9	i	i	34.1	i	i	i
CCOC(=O)C1=CCN(Cc2ccccc2)CC1	101	i	i	83	77	i	?
COC(=O)c1cc(NC(=O)CC2Oc3ccccc3NC2=O)cc(C(=O)OC)c1 (stereo not drawn)	i	i	i	i	i	i	i
O=C(Cn1c(=O)cnc2ccccc21)NNC(=O)c1ccc(Cl)cc1	nt	nt	i	nt	i	i	i
C=CCNC(=S)NCc1ccccc1	i	i	i	i	i	nt	nt
CCOC(=O)c1c(NC(=S)NCc2ccccc2)sc2c1CCN(C(=O)OCC)C2	i	i	i	i	i	nt	nt
O=C(C1CCCN1S(=O)(=O)c1cccc2cccnc12)N1CCN(c2ccccc2)CC1 (stereo not drawn)	i	i	i	i	i	i	i
COc1ccc(C2C=C(c3ccccc3)Nc3nnnn32)cc1 (stereo not drawn)	nt	i	i	nt	i	i	i
CCN1CCCC1CNC(=O)c1cc2c(OC)cccc2[nH]1 (stereo not drawn)	nt	nt	i	nt	i	nt	nt
CC(C)C(NC(=O)CCN1C(=O)c2ccccc2C1=O)c1ccccc1 (stereo not drawn)	i	i	i	i	i	i	i
O=C(CN1CCN(c2ccccc2)CC1)Nc1ccc(-n2cnnn2)cc1	51	i	i	69	i	?	?
